VP16 counter – VP16 counterscreen qHTS for inhibitors of ROR gamma transcriptional activity; Drosophila S2 Gal4-VP16 UAS-luciferase, luminescence, 20 h; Potency, µM (series often up to 53.6 µM), actives largely listed as inhibitors; 310,000 tested, 3.5% active;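 note: Gal4-VP16 expression switched on by copper sulfate through the metallothionein promoter; nearly all actives have a fitted effect of over 50% in size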
DT40 TDP1 no CPT – qHTS for Inhibitors of human tyrosyl-DNA phosphodiesterase 1 (TDP1): qHTS in cells in absence of CPT | DT40 Tdp1-/- hTDP1 cells, no CPT, ATP luminescence, 48 h | Potency, µM (doses to about 46.2 µM), usual class: inhibitors | AID 686978, 2013 | 420,000 tested, 15% active; note: nearly all actives have a fitted effect of over 55% in size
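Chicken DT40 Tdp1-/- cells stably complemented with human TDP1 were seeded at 400 cells/well with DMSO in place of 20 nM camptothecin. After compound pinning, cells grew at least 48 hr at 37 °C; viability read by CellTiter-Glo luminescence.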
TDP1 cell CPT – qHTS for Inhibitors of human tyrosyl-DNA phosphodiesterase 1 (TDP1): qHTS in cells in presence of CPT. Potency, µM (titrated, usually from 46.2 µM), actives largely listed as inhibitors. 420,000 tested, 12% active. chicken DT40 Tdp1-/-;hTDP1 cells + 20 nM CPT, ATP luminescence, 48 h; note: nearly all actives have a fitted effect of over 55% in size
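Chicken DT40 Tdp1-/- cells complemented with human TDP1, 400 cells/well, exposed to compounds plus 20 nM camptothecin for at least 48 h at 37 C; viability read as ATP content by CellTiter-Glo luminescence.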
TDP1 block – qHTS Assay for Inhibitors of Tyrosyl-DNA Phosphodiesterase (TDP1). Tyrosyl-DNA phosphodiesterase 1 (Homo sapiens), Q9NUW8. recombinant TDP1, AlphaScreen DNA substrate cleavage. Potency, µM (top dose mostly 130 µM), most hits filed as inhibitors. 350,000 tested, 0.28% active. AID 485290, 2010; note: nearly all actives have a fitted effect of over 40% in size
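E. coli-derived human Tdp1, 1 nM final. Cpd preinc 15 min RT; substrate 15 nM final, 5 min RT; AS bead mix 10 ug/ml final, 10 min RT. Signal loss = tyrosine-FITC cleavage. No-enzyme wells = max signal.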
RORg inh – qHTS for inhibitors of ROR gamma transcriptional activity. Drosophila S2 Gal4-RORgamma UAS-luciferase reporter, 20 h. Nuclear receptor ROR-gamma (Mus musculus), P51450. AID 2551, 2010. 310,000 tested, 5.4% active. Potency, µM (highest dose often 53.6 µM), most hits filed as inhibitors; note: nearly all actives have a fitted effect of over 60% in size
Target sequence (P51450 whole entry, looked up, the tested form may be a part): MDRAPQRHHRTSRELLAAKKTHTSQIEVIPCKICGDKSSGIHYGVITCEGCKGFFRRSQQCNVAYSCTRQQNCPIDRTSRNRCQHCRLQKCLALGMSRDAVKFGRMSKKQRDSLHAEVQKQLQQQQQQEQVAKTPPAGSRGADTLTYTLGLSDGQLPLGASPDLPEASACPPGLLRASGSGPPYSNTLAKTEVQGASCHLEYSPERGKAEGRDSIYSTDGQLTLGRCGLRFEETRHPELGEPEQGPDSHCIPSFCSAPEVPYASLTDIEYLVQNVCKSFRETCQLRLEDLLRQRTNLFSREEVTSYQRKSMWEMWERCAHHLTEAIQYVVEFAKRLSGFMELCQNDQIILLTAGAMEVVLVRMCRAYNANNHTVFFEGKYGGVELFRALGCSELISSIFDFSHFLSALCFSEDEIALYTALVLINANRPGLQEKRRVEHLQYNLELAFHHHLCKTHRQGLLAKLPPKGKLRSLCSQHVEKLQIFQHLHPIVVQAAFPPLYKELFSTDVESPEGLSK
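Luminescence from a UAS-regulated Photinus luciferase reporter in stably transfected Drosophila Schneider cells is measured; decreased signal marks ROR gamma inhibition. Fusion expression is induced by 700 uM copper sulfate for 20 hr.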
Each line names hits and unclear results; the compound was inactive in the other large screens. Most compounds without a hit are left out; they make up all but 19% or so of the library. Calls come from the whole dose curve; as a rule, active = well fitted curve in the direction sought with a large enough effect; inconclusive = small, poorly fitted or top-dose-only effect, or another doubt; inactive = no such curve, though single readings can be large; an effect the other way counts as inactive or inconclusive.

COc1ccc(CNC(=O)C2CCCN(c3ncnc4c3nc3n4CCCCC3)C2)cc1 (stereo not drawn)	DT40 TDP1 no CPT inconclusive, TDP1 cell CPT 18µM
CCOc1ccc(-c2nnc(SCC(=O)NC(C)CC)nc2-c2ccc(OCC)c(OC)c2)cc1OC (stereo not drawn)	DT40 TDP1 no CPT inconclusive (no result: VP16 counter, RORg inh)
COc1ccc(-c2cc(N)n(S(=O)(=O)c3ccc(F)cc3)n2)cc1OC	VP16 counter inconclusive, DT40 TDP1 no CPT 12µM, TDP1 cell CPT 18µM
C=C(C)c1cccc(C(C)(C)NC(=O)N2CCCC(C(N)=O)C2)c1 (stereo not drawn)	none
CCCCN(C)C(=O)c1ccc(Nc2nc(C(N)Cc3ccccc3)cs2)nc1 (stereo not drawn)	DT40 TDP1 no CPT 14.6µM, TDP1 cell CPT 23.1µM (no result: VP16 counter, TDP1 block, RORg inh)
Cc1ccc2[nH]c(=O)c(CN(CCCN3CCOCC3)Cc3nnnn3C3CCCC3)cc2c1	TDP1 cell CPT inconclusive
Cc1ccc(C2(c3noc(CN(C)Cc4ccccn4)n3)CCCC2)cc1	DT40 TDP1 no CPT 16.4µM, TDP1 cell CPT inconclusive, RORg inh 15.8µM
CCCCCCOc1ccc(N2C(=O)CC(S/C(N)=N/N=C(\C)c3cccs3)C2=O)cc1 (stereo not drawn)	VP16 counter inconclusive, RORg inh inconclusive
O=C(c1cc(C2CC2)nc2ccc(Br)cc12)N1N=C(C(F)F)CC1(O)C(F)F (stereo not drawn)	DT40 TDP1 no CPT 16µM, TDP1 cell CPT 16µM
Nc1c(C(=O)Nc2ccccc2)sc2ncc([N+](=O)[O-])cc12	DT40 TDP1 no CPT inconclusive
O=C(Nc1ccc2c(c1)OCCO2)c1ccccn1	VP16 counter 14µM, DT40 TDP1 no CPT inconclusive, TDP1 cell CPT inconclusive, RORg inh 7.1µM
CC(C)(C)C(=O)N1CCN(C(c2ccccc2)c2ccccc2)CC1	DT40 TDP1 no CPT 18.4µM, TDP1 cell CPT inconclusive (no result: TDP1 block)
COCCN1Cc2cccc(C(=O)Nc3ccc(C)cc3)c2C1=O	DT40 TDP1 no CPT inconclusive
CN1/C(=C\C=N\O)C(C)(C)c2ccccc21	none
Cn1nc(C(C)(C)C)cc1C(=O)NCc1cc(F)cc2c1OCOC2	VP16 counter 3.5µM, DT40 TDP1 no CPT 3.7µM, TDP1 cell CPT 9.2µM, RORg inh inconclusive
O=S(=O)(N/N=C1\CC(c2ccccc2)Oc2ccccc21)c1ccccc1 (stereo not drawn)	none
CC(=O)NC1=CC(=O)c2nonc2C1=O	DT40 TDP1 no CPT inconclusive, TDP1 cell CPT 0.079µM (no result: VP16 counter, TDP1 block, RORg inh)
CCN(CC)C(=O)Cn1c(=O)n(CCCCCC(=O)NCc2ccccc2)c(=O)c2sccc21	none (no result: VP16 counter, RORg inh)
COc1ccc(N2CCN(CC(=O)Nc3ccccc3C(=O)NC(C)c3ccccc3)CC2)cc1 (stereo not drawn)	DT40 TDP1 no CPT 21µM, TDP1 cell CPT inconclusive (no result: VP16 counter, TDP1 block, RORg inh)
O=C(Cc1cccc(NC(=O)C2CCCN(C(=O)C3CCC3)C2)c1)Nc1ccc(C(=O)N2CCOCC2)cc1 (stereo not drawn)	none (no result: VP16 counter, TDP1 block, RORg inh)
CCOC(=O)C1=C(CS(=O)(=O)c2ccc(C)cc2)NC(=O)NC1c1cc(OC)c(OC)c(OC)c1 (stereo not drawn)	none
CCOc1ccc(N(C)S(=O)(=O)c2ccc3[nH]cc(C(=O)NCCOC)c(=O)c3c2)cc1	VP16 counter inconclusive, DT40 TDP1 no CPT inconclusive, TDP1 cell CPT 13µM, RORg inh inconclusive
COc1c(Cl)cc(Cl)cc1/C=C(\C#N)c1nc(-c2ccc(Cl)cc2)cs1	DT40 TDP1 no CPT inconclusive (no result: VP16 counter, RORg inh)
COc1ccc(-n2cc(-c3ccc(OC(F)F)cc3)[n+]3c2CCCCC3)cc1	DT40 TDP1 no CPT 0.82µM, TDP1 cell CPT 1.3µM
CCOC(=O)C1=C(c2ccccc2)NC(=S)NC1c1cc([N+](=O)[O-])ccc1OC (stereo not drawn)	VP16 counter inconclusive, DT40 TDP1 no CPT inconclusive, RORg inh 13µM
COc1ccc(CCN(Cc2ccccn2)C(=S)Nc2ccccc2Cl)cc1OC	VP16 counter inconclusive, RORg inh 10µM
Clc1ccc(N=NN2CCOCC2)cc1	RORg inh inconclusive
Oc1ccc(Br)cc1-c1cc(-c2ccccc2F)[nH]n1	VP16 counter 3.55µM, DT40 TDP1 no CPT inconclusive, TDP1 cell CPT inconclusive, RORg inh 1.78µM
Cc1ccc(C(=O)CC2(O)C(=O)N(CCc3ccccc3)c3ccc(Cl)cc32)cc1 (stereo not drawn)	DT40 TDP1 no CPT 23µM, TDP1 cell CPT 21µM (no result: VP16 counter, TDP1 block, RORg inh)
O=C(NCCc1ccccc1)C1CCC(CNS(=O)(=O)c2cccc3cccnc23)CC1 (stereo not drawn)	DT40 TDP1 no CPT 23.1µM, TDP1 cell CPT 16.4µM (no result: TDP1 block)
COc1ccc(N2CCN(Cc3nc4ccccc4n3C)CC2)cc1	RORg inh 13µM
O=C1CNC(=S)N1Cc1ccc(Cl)cc1	none (no result: TDP1 block)
CCc1ccc(NC(=O)c2ccc(CNS(=O)(=O)c3ccc4c(c3)C(C)(C)C(=O)N4C)cc2)cc1	DT40 TDP1 no CPT 4.11µM, TDP1 cell CPT inconclusive (no result: VP16 counter, RORg inh)

Screening results from PubChem.
